Source: PubChem BioAssay (ICCB-Longwood Screening Facility, Harvard Medical School)
CapD inh: blocks the Bacillus anthracis CapD enzyme; 140,000 compounds, 0.23% hits; purified CapD enzyme, fluorescence intensity read-out; stronger effect = lower value; z-score (concentration not given with the values); in the data active = z-score mostly below about -2.9, no sharp cut-off; inactive = mostly above about -1.9
* = called active by the depositor. This excerpt belongs to a sample that is enriched for hits.

SMILES | CapD inh
Cc1cccc(C)c1OCCCCN1CC(C)OC(C)C1 (stereo not drawn) | 0.46
CC1=NNC(=O)C1Cc1ccccc1 (stereo not drawn) | -0.42
O=C1c2ccccc2C(=O)N1N1C(=O)c2ccccc2C1=O | 0.02
Cc1ccc(Cc2cnc(CN3CCCCC3)c(O)c2)cc1 | 0.34
CC(C)(C)C(=O)Nc1ncnc2sc3c(c12)CCCC3 | -0.32
CC(=O)N(C(C)=O)c1ncnc2sc3c(c12)CCCC3 | -5.4*
CSC(SC)=C1C(=O)c2ccccc2N(C)S1(=O)=O | -1.1
CCOC(=O)c1cnc(SC)nc1Oc1ccc(Cl)cc1Cl | -0.39
CCc1ccccc1NC(=O)c1noc2c1CCCCC2 | 0.12
CC(=O)Nc1ccc2nc(C)sc2c1 | -5.7*
COc1cc(C2C3=C(CC(C)(C)CC3=O)Nc3ccccc3N2C(=O)C(F)(F)F)cc(OC)c1OC (stereo not drawn) | -0.69
Cc1cc(=O)oc(C)c1C(=O)NCCCN1CCN(c2ccc(F)cc2)CC1 | -0.7
Cc1csc(C(N)=O)c1Cl | 0.1
O=C(NC1CCCC1)c1ccc2nc3[nH]c4ccccc4c3nc2c1 | 1.7
O=C(c1ccc(F)cc1)c1cc2ccc(O)cc2oc1=O | -6.4*
N#CC1=C(c2ccc(Cl)cc2)COC1=O | 2.9
O=C(COC(=O)/C=C/c1ccc(F)cc1)Nc1ncc(C(F)(F)F)cc1Cl | 2.6
CSc1nsc2nc(=O)c(/C=C3\C=CC(=O)C(O)=C3)c(N)n12 | -4.5*
CC1=NN(c2ccc(Cl)c(C(=O)O)c2)C(=O)/C1=C/c1cn(Cc2ccccc2)c2ccccc12 | -0.3
O=C(c1ccc(Cl)cc1)N1CCSC1=S | -3.5*
O=C1CC(c2ccccc2)CC2=C1C(c1ccccc1)Nc1ccccc1N2 (stereo not drawn) | -2.2
COc1ccc(C(=O)c2sc3nc(-c4ccco4)cc(C(F)(F)F)c3c2N)cc1OC | 0.67
CCOC(CNC(=O)c1c(OC)cccc1OC)(OCC)c1ccccn1 | -0.02
Cc1ccc(C=C(C#N)C#N)c(C)c1 | -0.54
Cc1ccc(NCn2nnc3ccccc32)cc1 | -0.18
SMILES | CapD inh
COc1ccc(SCCC(=O)NCc2ccncc2)cc1 | -2.1*
COc1cccc(NC(=S)/N=C(\N)Nc2nc(C)c3ccccc3n2)c1 | -5.9*
O=c1[nH]c(O)c(/C=N/Nc2ccccc2)c(=O)[nH]1 | -1.3
O=C(COc1ccccc1)N/N=C/c1cc2ccccc2o1 | 2.8
O=C(c1cccs1)N1CCN(Cc2cc3cccc4c3n(c2=O)CCC4)CC1 | 3.2
O=C(O)C1Nc2ccccc2C2C=CCC12 (stereo not drawn) | -8.8*
c1cc(CN2CCOCC2)ccc1CN1CCOCC1 | 0.67
Cc1c(C(=O)N(C)Cc2ccccc2)sc2nc3n(c(=O)c12)CCCC3 | -0.38
CCNc1ccc([N+](=O)[O-])cc1 | -4.5*
O=C(O)c1cc(C=Nc2ccc(S(=O)(=O)NC3NC=CS3)cc2)c2c(c1)COCO2 (stereo not drawn) | -5.2*
O=C1NC(=S)NC(=O)C1=C/C=C/c1ccco1 | -11*
O=C(O)c1ccc([N+](=O)[O-])c2c1NC(c1ccc([N+](=O)[O-])cc1)C1CC=CC21 (stereo not drawn) | -0.53
N#Cc1cc(C(F)(F)F)ccc1Sc1ccc(Br)cc1 | -0.33
OCc1cc(-c2ccccc2Cl)no1 | -0.69
O=C1SCCC1NS(=O)(=O)c1cc(C(F)(F)F)cc(C(F)(F)F)c1 (stereo not drawn) | -0.34
CN1C(=O)c2ccc(Oc3ccc(C(C)(C)c4ccc(Oc5ccc6c(c5)C(=O)N(C)C6=O)cc4)cc3)cc2C1=O | 1.7
COc1cc(OC)c(/C=N/NC(=O)c2ccc3nonc3c2)c(OC)c1 | -0.54
COc1ccc(-c2coc3cc4oc(=O)ccc4cc23)cc1 | 4
Cc1ccc(N=Cc2c(O)[nH]c(=S)[nH]c2=O)cc1 | 0.93
O=C(c1ccc(Cl)cc1)N1CCCc2ccccc21 | -0.33
CCNc1nc(NC(C)C)nc(Oc2ccc(C(=O)OCC)cc2)n1 | 0.82
COCCn1c(SC(C(=O)NCc2ccccc2)C(=O)NCc2ccccc2)nc2cc(C(=O)OC)ccc2c1=O | -0.9
COC(=O)C1C(=O)C2=C(CC1C)Nc1ccccc1NC2c1ccccc1C (stereo not drawn) | -4*
COc1ccccc1N(C(C)=O)S(=O)(=O)c1ccc(Cl)cc1 | -4.7*
O=C(Cn1c(=O)n(CCc2ccccc2)c(=O)c2ccccc21)Nc1ccc(Cl)cc1 | 0.53
SMILES | CapD inh
CC(=O)N1CCc2cccc(S(=O)(=O)N(C)C)c21 | -0.65
CC1C/C(=C\C=C\N(C)C)C(=O)/C(=C/C=C/N(C)C)C1 (stereo not drawn) | -2.5
N#C/C(=C\c1cccc(O)c1)C(=O)O | -1.1
O=C1CCCC2=C1C(c1cccs1)Nc1ccccc1N2 (stereo not drawn) | -3.5*
O=c1[nH]c2c(s1)C(c1ccccc1)C1C3CCC(C3)C1S2 (stereo not drawn) | -0.12
CC(N=CC1=C(O)CNC1=O)c1ccccc1 (stereo not drawn) | -0.04
NC(=O)CSc1sc(=S)sc1SCC(N)=O | -1.1
CSC(=CC(=O)c1ccc(F)cc1)SC | -2.9
Cc1cc(C)nc(N2CCN(C(=O)CCC(=O)NC3CCCCC3)CC2)n1 | -0.2
COc1ccc(C2/C(=C(\O)c3ccccc3)C(=O)C(=O)N2CCN2CCOCC2)cc1 (stereo not drawn) | -0.94
CC(C)(C)c1csc(Cc2ccc(Cl)cc2)n1 | 0.6
FC(F)(F)c1cccc(-c2cnc(SCc3ccc(Cl)cc3)nc2)c1 | -0.26
COC(=O)CN1C(=O)C2(C(C#N)=C(N)Oc3n[nH]c(-c4ccc(Cl)c(Cl)c4)c32)c2ccccc21 (stereo not drawn) | -0.09
CC(=O)Nc1ccc(NC(=O)c2ccccc2C(=O)O)cc1 | -0.15
COC(=O)C(=C/C=C/c1cccs1)C(=O)OC | -3.2
CC1(C)CC(=O)C2=C(C1)OC1=C(C(=O)CC(C)(C)C1)C2c1ccccc1F | 0.16
O=C(N/N=C/c1ccccc1C(=O)O)c1ccc([N+](=O)[O-])o1 | -2
COC(=O)c1sccc1-c1ccc(COC(=O)NC2CCCCC2)o1 | 21
CCCCN(C(=O)C1CCCO1)c1ccccc1 (stereo not drawn) | -0.08
C=CCNC(=O)c1ccc2c(=O)n(Cc3ccco3)c(=S)[nH]c2c1 | 0.38
COCc1cnc(Nc2nc3ccccc3o2)nc1C(=O)OC | 0.12
CC(=O)N1CCCc2cc(S(=O)(=O)N3CC=C(c4ccccc4)CC3)ccc21 | -0.27
N#C/C(=C\Nc1ccc(C(N)=O)cc1)c1nc(-c2ccccc2)cs1 | -0.45
O=C(NNc1nc2ccccc2nc1C(F)(F)F)c1ccc(Cl)cc1 | -0.82
O=C(O)CN1C(=O)Nc2ccc(Br)cc2C1c1ccccc1 (stereo not drawn) | 0.8
SMILES | CapD inh
C=CCOc1ccc(CN2CCN(S(=O)(=O)c3ccccc3Cl)CC2)cc1 | -0.43
C[n+]1c(COc2ccccc2O)sc2ccccc21 | -0.5
CCOC(=O)C1=C(O)c2ccccc2C1=O | 0.15
O=C(c1ccc(S(=O)(=O)NC2CCCc3ccccc32)s1)N1CCCC1 (stereo not drawn) | 0.57
O=C(O)CN1C(=O)/C(=C\c2cc([N+](=O)[O-])ccc2O)SC1=S | -5.2*
CCCCOc1ccc(C2CC(=O)C3=C(C2)c2c(ccc4ccccc24)NC3c2ccc(N(C)C)cc2)cc1 (stereo not drawn) | 1.9
O=C(NCCCN1CCC(Cc2ccccc2)CC1)c1noc2ncnc(N3CCCC3)c12 | 0.67
